A selection: hits, their analogues and other compounds. The true share with any hit is near 2.6%.
STAT3 binder: STAT3 (human) binding; Small molecule microarray, His-STAT3 binding, anti-His fluorescence; calls only; actives 0.2% (n = 17,000);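 active = compounds whose four printed spots each show fluorescence over background unusually high for their array block, chance value under 7%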
Myc binder: c-Myc (human) binding; actives 1.5% (n = 17,000); calls only; small molecule microarray, His-c-Myc binding, anti-His fluorescence; P01106; AID 624141;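 active = spot fluorescence over background with P-value below 7% in all four replicate spots, showing protein binding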;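 note: score is binary with 100 for all four spots passing and 0 otherwise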
mut p53 react: mutant p53 pathway reactivation; SW480 PUMA-promoter luciferase; activation, % at 9.98 µM; actives 1.5% (n = 28,000); AID 624151; in the data active = activation above about 52%
p53 mut binder: binders of human mutant p53; small molecule microarray binding, anti-GST fluorescence; calls only; actives 0.4% (n = 17,000);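 active = compounds whose four printed spots each glow above background more than chance allows, each with a p-value under 7%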
NFkB binder: binds human NF-kappa-B p105 on microarray; P19838; Small molecule microarray, anti-His fluorescence binding; calls only; actives 1.3% (n = 17,000); AID 624139;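 active = spot fluorescence over background significantly raised, with a chance value under 7% in all four replicate spots of the compound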;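 note: probe protein is his-tagged human p50 processed subunit at 1 µg/ml; raw spot fluorescence signals with no normalization applied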
Target sequence (P19838 1-433 limits assumed): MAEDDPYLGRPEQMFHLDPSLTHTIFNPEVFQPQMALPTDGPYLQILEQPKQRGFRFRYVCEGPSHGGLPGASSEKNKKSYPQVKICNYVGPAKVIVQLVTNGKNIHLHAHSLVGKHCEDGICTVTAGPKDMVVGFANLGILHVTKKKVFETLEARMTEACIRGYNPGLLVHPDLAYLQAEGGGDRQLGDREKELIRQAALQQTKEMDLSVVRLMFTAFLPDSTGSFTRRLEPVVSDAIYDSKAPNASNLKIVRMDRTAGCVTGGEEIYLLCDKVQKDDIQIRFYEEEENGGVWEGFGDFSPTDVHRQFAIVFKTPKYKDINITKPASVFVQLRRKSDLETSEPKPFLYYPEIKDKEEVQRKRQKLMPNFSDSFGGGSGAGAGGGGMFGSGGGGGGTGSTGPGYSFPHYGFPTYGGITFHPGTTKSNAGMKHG
Numbers without * were called inactive; i = inactive; nt = not tested or not shown; + = active, no number.

SMILES	STAT3 binder	Myc binder	mut p53 react	p53 mut binder	NFkB binder
O=C(CSc1nnc(-c2ccc(Br)cc2)o1)Nc1ccccc1Cl	nt	nt	75*	nt	nt
Cc1c(Br)ccc(NC(=O)CSc2nnc(-c3ccc(Cl)cc3)n2C)c1C	nt	nt	107*	nt	nt
O=C(Nc1ccc(I)cc1C(=O)NCC1CCCO1)c1ccco1 (stereo not drawn)	nt	nt	1	nt	nt
CC(C)C[C@H](NC(=O)[C@@H](O)[C@H](N)Cc1ccccc1)C(=O)O	nt	nt	-6	nt	nt
CC(=O)N1CCN(C(=S)c2ccc(-c3ccc(C)cc3)o2)CC1	nt	nt	55*	nt	nt
Cc1ccn2cc(-c3cccc(NS(=O)(=O)c4cccc([N+](=O)[O-])c4)c3)nc2c1	nt	nt	170*	nt	nt
CC(=O)Cc1ccccc1OCC(=O)O	i	+	8	i	+
COc1ccc(NC(=O)CSc2nnc(C)n2-c2ccc(C)c(C)c2)cc1	nt	nt	8	nt	nt
COc1cccc(OCC(=O)Nc2cccc(-c3nnc(-c4ccccc4)o3)c2)c1	nt	nt	101*	nt	nt
CC[C@H](CO)Nc1nc(NCc2ccccc2)c2ncn(C(C)C)c2n1	nt	nt	119*	nt	nt
C[C@@H]1CN([C@@H](C)CO)C(=O)c2cccc(NS(=O)(=O)c3ccc(Cl)cc3)c2O[C@@H]1CN(C)S(=O)(=O)c1cn(C)cn1	i	i	2	i	i
CCOC(=O)CSc1nnc2c3ccccc3n(C)c2n1	i	i	-5	i	i
O=C1O[C@H](c2ccccc2)[C@H](c2ccccc2)N2[C@H]1[C@@H](C(=O)N1CCCCCCC1)[C@]1(C(=O)Nc3ccc(C#CC4=CCCCC4)cc31)[C@H]2c1ccc(OCCO)cc1	i	+	nt	+	+
Cc1c(NC(=O)COc2cc(Cl)c(Cl)cc2Cl)cccc1-c1nc2ccccc2o1	nt	nt	-7	nt	nt
O=C(CSc1nnc(-c2ccccc2)n1-c1ccccc1)Nc1cccc(Br)c1	i	i	-51	i	i
CC(C)NC(=O)Nc1ccc2c(c1)C(=O)N([C@@H](C)CO)C[C@@H](C)[C@H](CN(C)Cc1ccccc1)OCCCC[C@H](C)O2	i	+	7	i	+
Cc1cccc(OCC(=O)Nc2cccc(-c3nnc(-c4ccccc4)o3)c2)c1	nt	nt	91*	nt	nt
COc1ccc(OCC(=O)Nc2cc(-c3nc4ccccc4s3)ccc2C)cc1	nt	nt	30	nt	nt
Cc1noc(C)c1S(=O)(=O)Nc1ccc2c(c1)C(=O)N([C@@H](C)CO)C[C@@H](C)[C@@H](CN(C)C(=O)Nc1ccccc1)OCCCC[C@H](C)O2	i	i	-9	i	i
Cn1c(=O)n(C)c2cc(CNCc3cccnc3)ccc21	i	i	4	i	i
Cc1[nH]c2ccccc2c1C(=O)CSc1nc2ccccc2o1	nt	nt	31	nt	nt
Cc1ccc(S(=O)(=O)NCCC(=O)Oc2ccc3c(=O)c(-c4ccc(F)cc4)coc3c2)cc1	i	i	105*	i	i
COC(=O)c1cccc(-n2c(CCC(=O)O)ccc2-c2cccs2)c1	i	i	63*	i	i
O=C1c2ccccc2C(=O)N1OS(=O)(=O)c1cccc2cccnc12	i	i	-7	i	i
COc1ccc(-c2nnc(SCC(=O)c3ccc(-c4ccccc4)cc3)o2)cc1OC	nt	nt	-6	nt	nt
SMILES	STAT3 binder	Myc binder	mut p53 react	p53 mut binder	NFkB binder
CCc1ccc2oc(-c3cc(NC(=O)COc4ccc(OC)cc4)ccc3Cl)nc2c1	nt	nt	14	nt	nt
C[C@@H]1CCCCO[C@H](CN(C)C(=O)CCC(F)(F)F)[C@H](C)CN([C@@H](C)CO)C(=O)c2cc(NC(=O)CCC(F)(F)F)ccc2O1	i	i	-4	i	+
Cc1ccc2nc(-c3ccc(NC(=O)CN4C(=O)c5ccccc5C4=O)cc3)sc2c1	i	i	19	i	i
C[C@@H]1CN([C@H](C)CO)C(=O)c2cccc(NC(=O)NC3CCCCC3)c2O[C@H]1CN(C)C(=O)Nc1ccc(C(F)(F)F)cc1	i	+	2	i	+
COc1ccc(-c2noc(CC(=O)O)c2-c2ccc(OC)cc2)cc1	i	+	-13	i	i
COc1ccc(OC)c(N(CC(=O)Nc2ccc(Br)cc2F)S(C)(=O)=O)c1	nt	nt	-3	nt	nt
C[C@@H]1CCCCO[C@@H](CN(C)C(=O)Nc2ccc(C(F)(F)F)cc2)[C@H](C)CN([C@H](C)CO)C(=O)c2cc(NC(=O)Nc3ccc(F)cc3)ccc2O1	i	i	nt	i	i
Cc1cc(Oc2ccccc2)nc(SCC(=O)Nc2ccc(Cl)cc2Cl)n1	nt	nt	-1	nt	nt
Nc1nc(CSc2ccccn2)nc(Nc2ccccc2)n1	nt	nt	89*	nt	nt
CC(C)NC(=O)Nc1ccc2c(c1)C(=O)N([C@@H](C)CO)C[C@H](C)[C@H](CN(C)C(=O)CCC(F)(F)F)OCCCC[C@@H](C)O2	i	i	8	i	i
COC(=O)c1ccccc1NC(=O)c1ccc(NC(=O)C(C)Oc2ccccc2)cc1 (stereo not drawn)	nt	nt	23	nt	nt
Cc1sc2ncnc(SCC(=O)C(C)(C)C)c2c1C	nt	nt	60*	nt	nt
